PubChem BioAssay AID492972 (The Scripps Research Institute Molecular Screening Center, 2010)
Out of some 340,000 compounds screened, about 930 (0.27%) were called active. The list comes from a sample in which actives are over-represented; it also holds similar structures and randomly drawn compounds. A number with no mark means an inactive call.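 The calls were made as follows: active = inhibition above the screen-wide average of all tested compounds plus 3 SD (cut at about 25% in these data); inactive = the rest.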

The compounds below were run against Platelet-activating factor acetylhydrolase IB subunit alpha1 (Homo sapiens) (UniProt Q15102) (assay: PAFAH1B3 enzyme inhibitors, primary screen, biochemical, fluorescence polarization, human (AID 492972;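 also: 0% = enzyme with DMSO only and 100% = wells lacking PAFAH1B3 protein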)). Conditions: recombinant PAFAH1B3, FP-rhodamine probe, at 3.39 µM, stronger effect = higher value.
Sequence of Platelet-activating factor acetylhydrolase IB subunit alpha1 (Homo sapiens) (Q15102 whole entry, looked up): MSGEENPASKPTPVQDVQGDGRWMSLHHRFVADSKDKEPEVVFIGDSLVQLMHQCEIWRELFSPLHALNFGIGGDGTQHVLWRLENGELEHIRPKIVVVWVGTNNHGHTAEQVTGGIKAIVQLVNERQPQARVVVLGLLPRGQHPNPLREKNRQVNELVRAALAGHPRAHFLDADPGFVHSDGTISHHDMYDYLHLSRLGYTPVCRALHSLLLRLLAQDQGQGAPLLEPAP

Structure (SMILES)	inhibition
O=C1NC(=O)N(c2ccc(F)cc2)C(=O)/C1=C/c1ccc2c(c1)CCCN2Cc1ccccc1	4.39%
COC(=O)N(c1ccc(OC)cc1)P1(=S)OCCC(C)O1 (stereo not given)	-0.56%
O=C(c1cc2nc(-c3ccccc3)cc(-c3ccccc3)n2n1)N1CCC2(CC1)OCCO2	1.81%
CCCCCn1c(=O)c(C(=O)NCc2ccccn2)c(O)c2ccccc21	4.97%
COC(=O)C(O)(c1ccc(NC(=O)c2ccco2)c(OC)c1)C(F)(F)F (stereo not given)	-1.88%
COc1cc(Cn2c(N)c(C(=O)NCc3ccco3)c3nc4ccccc4nc32)cc(OC)c1OC	9.25%
O=C1NC(=O)N(c2ccccc2)C(=O)/C1=C/c1ccc([N+](=O)[O-])s1	25.6% (active)
CCOC(=O)c1c(N)n(Cc2ccccc2)c2nc3ccccc3nc12	36.2% (active)
CC/C(=N\NC(=O)c1ccccc1O)c1c(O)n(Cc2ccccc2)c(=O)[nH]c1=O	13.4%
COc1ccc(N2C(=O)/C(=C/c3ccco3)C(=O)NC2=S)cc1	16.7%
